According to the supplement of paper PMC11634586:
Where a name gives a salt, the structure may show the parent alone.

These compounds were tested on NCI-H1688 (assay: inhibition of cell viability relative to untreated control (fraction); higher = stronger growth inhibition, active = 0.5 or more). Settings: 30 µM; 24 h.
Outline: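 After seeding at 3 × 10^3 cells/well in 96-well plates and a 24 h wait, NCI-H1688 small cell lung cancer cells received a natural compound library (TargetMol) at 30 µM for 24 h, kept at 37°C with 5% CO2. Triplicate readings of Cell Counting Kit-8 absorbance at 450 nm measured viability. Each value is the inhibition of cell viability as a fraction, derived from viability normalised to untreated cells.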

Compound | inhibition of cell viability
O=C(O)CCCCCCCC(=O)O [Azelaic acid] | 0.133 (inactive)
Oc1cc(O)cc(/C=C/c2ccc(O)c(O)c2)c1 [Piceatannol] | 0.164 (inactive)
NC(N)=O | -0.0194 (inactive)
Cc1coc2c1C(=O)C(=O)c1c-2ccc2c1CCCC2(C)C [Tanshinone IIA] | 0.958 (active)
CC(C)=CCOc1c2ccoc2cc2oc(=O)ccc12 [Isoimperatorin] | -0.0286 (inactive)
O=c1ccc2cc(O)c(O)cc2o1 [Esculetin] | 0.643 (active)
CC[C@]1(O)C[C@H]2CN(CCc3c([nH]c4ccccc34)[C@@](C(=O)OC)(c3cc4c(cc3OC)N(C=O)[C@H]3[C@@](O)(C(=O)OC)[C@H](OC(C)=O)[C@]5(CC)C=CCN6CC[C@]43[C@@H]65)C2)C1 [Vincristine sulfate] | 0.847 (active)
CC1(C)CCC[C@](C)([C@H]2CC[C@]3(C)[C@@H]2[C@H](O)C[C@@H]2[C@@]4(C)CC[C@H](O)C(C)(C)[C@@H]4[C@H](O)C[C@]23C)O1 [Panaxtriol] | -0.0145 (inactive)
CC(=O)OC(C)C(C)C(=O)OCC12C3CC(C)(C)[C@H](O[C@@H]1C[C@]1(C)C3=CCC3C4(C)CCC(O[C@@H]5O[C@H](C(=O)O)[C@@H](O[C@H]6O[C@H](CO)[C@@H](O)[C@H](O)[C@H]6O)[C@H](O)[C@H]5O[C@@H]5OC[C@@H](O)[C@H](O)[C@H]5O)[C@](C)(CO)C4CCC31C)C2O (stereo partly drawn) [Sodium Aescinate] | 0.524 (active)
O=c1cc[nH]c(=O)[nH]1 [Uracil] | -0.231 (inactive)
C[C@H](CCC(=O)O)[C@H]1CC[C@H]2[C@@H]3[C@H](O)C[C@@H]4C[C@H](O)CC[C@]4(C)[C@H]3CC[C@]12C [Chenodeoxycholic acid] | 0.152 (inactive)
CCCCCC1C(=O)CCC1CC(=O)OC (stereo not drawn) [Methyl Dihydrojasmonate;Hedione] | -0.235 (inactive)
COc1cc(CCC(=O)O)ccc1O [Hydroferulic acid] | 0.0171 (inactive)
COc1ccc(-c2coc3cc(O)ccc3c2=O)cc1 [Formononetin] | 0.0427 (inactive)
COc1cc2c(cc1OC)[C@@H]1Cc3ccc(OC)c(OC)c3CN1CC2 [Rotundine, TETRAHYDROPALMATINE HYDROCHLORIDE] | -0.254 (inactive)
O=C1O[C@H]([C@H](O)CO)C([O-])=C1O.[Na+] [Sodium erythorbate] | 0.0513 (inactive)
CCOC(=O)C1=C[C@]2(CC)CCCN3CCc4c(n1c1ccccc41)[C@@H]32 [Vinpocetine] | -0.174 (inactive)
CC1(C)CC[C@]2(C(=O)O)CC[C@]3(C)C(=CC[C@@H]4[C@@]5(C)CC[C@H](O)C(C)(C)[C@@H]5CC[C@]43C)[C@@H]2C1 [Oleanolic Acid] | 0.0195 (inactive)
COc1ccc([C@@H]2CC(=O)c3c(O)cc(O[C@@H]4O[C@H](CO)[C@@H](O)[C@H](O)[C@H]4O[C@@H]4O[C@@H](C)[C@H](O)[C@@H](O)[C@H]4O)cc3O2)cc1O [Neohesperidin] | 0.00547 (inactive)

Compound | inhibition of cell viability
C[C@H](CCC(=O)NCCS(=O)(=O)O)[C@H]1CC[C@H]2[C@@H]3[C@@H](O)C[C@@H]4C[C@H](O)CC[C@]4(C)[C@H]3CC[C@]12C [Tauroursodeoxycholic Acid] | 0.00688 (inactive)
CC1(C)CC[C@]2(C(=O)O)[C@H](O)C[C@]3(C)C(=CC[C@@H]4[C@@]5(C)CC[C@H](O)C(C)(C)[C@@H]5CC[C@]43C)[C@H]2C1 [Echinocystic acid] | 0.139 (inactive)
CC(C)(CO)C(O)C(=O)NCCCO (stereo not drawn) [Panthenol] | 0.0837 (inactive)
CC[C@@H]1C(=O)OC[C@@H]1Cc1cncn1C [(+)-Pilocarpine hydrochloride] | 0.197 (inactive)
COc1cc(O)c(C(C)=O)c(OC)c1 [Xanthoxyline] | -0.308 (inactive)
CN(C)[C@@H]1C(O)=C(C(N)=O)C(=O)[C@@]2(O)C(O)=C3C(=O)c4c(O)ccc(Cl)c4[C@@](C)(O)[C@H]3C[C@@H]12 [Chlortetracycline hydrochloride] | -0.0618 (inactive)
O=c1cc(-c2ccccc2)oc2cc(O)cc(O)c12 [Chrysin] | 0.197 (inactive)
Cc1ncc(C[n+]2csc(CCO)c2C)c(N)n1 [Thiamine hydrochloride] | -0.123 (inactive)
O=C(/C=C/C=C/c1ccc2c(c1)OCO2)N1CCCCC1 [Piperine] | -0.249 (inactive)
C[C@H]1O[C@@H](O[C@H]2[C@@H](O)C[C@H](O[C@H]3[C@@H](O)C[C@H](O[C@H]4CC[C@@]5(C)[C@H](CC[C@@H]6[C@@H]5CC[C@]5(C)[C@@H](C7=CC(=O)OC7)CC[C@]65O)C4)O[C@@H]3C)O[C@@H]2C)C[C@H](O)[C@@H]1O [Digitoxin] | 0.981 (active)
C[C@H]1[C@H](C)CC[C@]2(C(=O)O)CC[C@]3(C)C(=CC[C@@H]4[C@@]5(C)CC[C@H](O)C(C)(C)[C@@H]5CC[C@]43C)[C@H]12 [Ursolic acid] | 1.01 (active)
CC1(C)O[C@H]2CC(=O)OC[C@]23[C@H]2CC[C@@]4(C)[C@H](c5ccoc5)OC(=O)[C@H]5O[C@]54[C@]2(C)C(=O)C[C@@H]13 [Limonin] | -0.0414 (inactive)
O=c1[nH]cnc2c1ncn2[C@@H]1O[C@H](CO)[C@@H](O)[C@H]1O [Inosine] | 0.0115 (inactive)
COc1ccc2cc1Oc1ccc(cc1)C[C@H]1c3cc(c(OC)cc3CCN1C)Oc1c(OC)c(OC)cc3c1[C@H](C2)N(C)CC3 [Tetrandrine] | 1.01 (active)
CC(=O)OC1CC2CCC1(C)C2(C)C (stereo not drawn) [Bornyl acetate] | -0.214 (inactive)
COC(=O)CC[C@@H](C)[C@H]1CC[C@H]2[C@@H]3[C@H](O)C[C@@H]4C[C@H](O)CC[C@]4(C)[C@H]3C[C@H](O)[C@]12C [Methyl Cholate] | 0.013 (inactive)
CCCCCCCCCCCCCCCCCCOCC(O)CO (stereo not drawn) [Batyl alcohol] | -0.0252 (inactive)
O=C(O[C@@H]1Cc2c(O)cc(O)cc2O[C@@H]1c1cc(O)c(O)c(O)c1)c1cc(O)c(O)c(O)c1 [(-)-Epigallocatechin Gallate] | 0.0795 (inactive)
O=C(O)CCCC[C@@H]1SC[C@@H]2NC(=O)N[C@@H]21 [D-Biotin] | -0.0414 (inactive)
